Assay results published in PubChem BioAssay AID2517 (National Center for Advancing Translational Sciences (NCATS), 2010).
Values joined by “and” are separate entries in the source; they are usually repeats but may differ in a detail not shown here. Identical values can stand only once. The whole screen tested about 350,000 compounds, of which about 1,200 (0.34%) were called active. About 3% were inconclusive and are not listed. Calls follow the shape of the dose curve; as a rule, active = well fitted inhibition curve with a large enough effect; inconclusive = small, poorly fitted or top-dose-only effect; inactive = no such curve, though single readings can be large or run the other way. The entries come from a sample that favours actives as a whole. More than one record can exist for a structure, and the calls need not agree.

Target: DNA repair nuclease/redox regulator APEX1 (Homo sapiens) (UniProt P27695)
Test: qHTS Assay for Inhibitors of the Human Apurinic/apyrimidinic Endonuclease 1 (APE1); also: nearly all actives have a fitted effect of over 55% in size;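 as to activity change, negative = inhibition: plate controls were vehicle for no effect and reference inhibitor for full effect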
Details: recombinant APE1, TAMRA/BHQ-2 abasic DNA cleavage fluorescence; activity change, negative = inhibition: at 65.8 µM (top of the series)
Method in brief: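 Step 1: APE1 (0.75 nM) with compound, 15 min RT. Step 2: add 50 nM fluorophore/quencher THF duplex. Step 3: three fluorescence reads 60 s apart (525/598 nm); read 3 minus read 1 = reaction progress.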
Potency is read from the fitted curve at half-maximal effect.

DNA repair nuclease/redox regulator APEX1 (Homo sapiens), sequence (P27695 whole entry, looked up): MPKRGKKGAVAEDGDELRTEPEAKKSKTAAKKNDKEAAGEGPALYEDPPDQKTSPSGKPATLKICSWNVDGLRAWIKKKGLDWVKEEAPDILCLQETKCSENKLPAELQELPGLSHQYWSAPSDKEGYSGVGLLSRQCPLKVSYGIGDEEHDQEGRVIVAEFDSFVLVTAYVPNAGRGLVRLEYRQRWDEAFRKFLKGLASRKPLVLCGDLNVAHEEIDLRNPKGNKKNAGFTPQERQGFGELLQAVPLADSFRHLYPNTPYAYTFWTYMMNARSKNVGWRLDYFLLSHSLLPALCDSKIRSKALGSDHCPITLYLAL

Compound | activity change, negative = inhibition | Potency
Cc1ccc(-c2nn(-c3ccccc3)cc2/C=C2\SC(=S)N(CCCCCC(=O)O)C2=O)o1 | -84.3% (inactive) | 
CCOC(=O)C1=C(C)N=C2c3ccccc3C(=O)C2C1c1ccc(Br)cc1 (stereo not drawn) | -2.57% (inactive) | 
COc1ccc(-c2nn(-c3ccccc3)cc2/C=C2/SC(=S)N(CCCC(=O)O)C2=O)c(C)c1 |  | 29.9 µM (active)
O=C(c1ccco1)N1CCC[C@@]2(CCN(c3ccccc3)C2)C1 | 2.31% (inactive) | 
O=C(O)CC(C(=O)O)C(CC(=O)O)C(=O)O (stereo not drawn) | 15.8% (inactive) | 
Cc1ccc(-c2nc(SCC(=O)Nc3ccccc3OC(F)F)c3c(C)c(C(=O)O)sc3n2)cc1 |  | 39.8 µM (active)
O=C1N[C@@H](c2ccccc2)COC(=O)[C@H](Cc2ccc(F)cc2)C/C=C\C[C@@H]1CC(=O)N(CCO)Cc1ccccc1 | 27.2% (inactive) | 
COc1ccc2[nH]c3c(C)c4cc[n+](C)cc4c(C)c3c2c1 |  | 12.6 µM (active)
CCCn1c(C)nc2c(NCCCCN(CC)CC)nc(C)nc21 | -4.94% (inactive) | 
C=CCNc1oc(-c2cccnc2)nc1C#N | 24.9% (inactive) | 
O=C(NCc1ccccn1)c1ccc2nc(-c3ccco3)c(-c3ccco3)nc2c1 |  | 10 µM (active)
Cc1cc(C)cc(OCC(=O)NC(C)c2ccccc2)c1 (stereo not drawn) | -52.8% (active) | 
Oc1cc(O)c2c(c1)OC(c1ccc(O)c(O)c1)C(O)C2 (stereo not drawn) |  | inactive and 3.16 µM (active)
O=C(c1cc(-c2ccco2)nc2ccccc12)N(Cc1nnc(-c2ccc(Cl)cc2)o1)C1CC1 | -25.3% (inactive) | 
CCCCCCCC[C@@H](O)/C=C/C=C/C=C\[C@@H](O)CCCC(=O)O | -7.47% (inactive) | 
CCOC(=O)c1ccc[n+](CC(=O)Nc2ccccc2OC(F)F)c1 | 0.0835% (inactive) | 
CC(C)=CCN1CCC2(CCc3ccccc32)CC1 | -0.233% (inactive) | 
O=C(c1ccncc1)N1CCC2(CCN(Cc3cc(C(F)(F)F)cc(C(F)(F)F)c3)CC2)CC1 | 2.27% (inactive) | 
COc1ccc(CC(N)C(=O)NC2C(O)[C@H](n3cnc4c(N(C)C)ncnc43)O[C@@H]2CO)cc1 (stereo partly drawn) | -0.283% (inactive) | 
COc1ccc2[nH]c(C(=O)N3CCN(C)CC3)c(C)c2c1 | -10.7% (inactive) | 
CCOC(=O)C1=NOC(Cn2cc(C(C)=O)c(=O)[nH]c2=O)C1 (stereo not drawn) | 1.23% (inactive) | 
C=C(C(C)=O)C(O)c1ccc([N+](=O)[O-])cc1 (stereo not drawn) | -1.09% (inactive) | 

Compound | activity change, negative = inhibition | Potency
Cc1ccc(OCCCC(=O)NC(C)c2ccccc2)c(C)c1 (stereo not drawn) | 0.614% (inactive) | 
O=C(Cc1c(O)c2ccccc2[nH]c1=O)NCc1ccccc1 | -2.72% (inactive) | 
O=C(Nc1ccccc1)/C(=C\c1ccco1)NC(=O)c1ccco1 | 39.5% (inactive) | 
Cc1cc(C)c2c(=O)[nH]c(SCC(=O)Nc3ccc(Br)cc3)nc2n1 | 5.12% (inactive) | 
O=c1c(-c2cc(F)cc(F)c2)nc2cnc(Oc3ccccc3)nc2n1C[C@H]1CCCO1 | 3.92% (inactive) | 
CS(=O)(=O)NC(=O)CCC/C=C\C[C@H]1C(=O)C[C@@H](O)[C@@H]1/C=C/[C@H](O)COc1ccccc1 | 1.1% (inactive) | 
COCCNC(=O)c1snc2ccc(Cl)cc12 | -2.23% (inactive) | 
CC(C)C1=CC2=CC[C@@H]3[C@](C)(CO)CCC[C@]3(C)C2CC1 (stereo partly drawn) | 0.19% (inactive) | 
O=C(CCNC(=O)c1ccccc1)NN=Cc1ccc(Br)o1 |  | 15 µM (active)
C/C(CCN1CCCCc2nc(C)c(C)cc21)=N\O[C@@H](C)c1cn([C@@H]2COC[C@@H]2O)nn1 | 11.9% [at 12.4 µM] (inactive) | 
CN(C(=O)COC(=O)Cc1ccccc1[N+](=O)[O-])C1CCS(=O)(=O)C1 (stereo not drawn) | 8.91% (inactive) | 
Cc1cccc(-c2cc(=O)c3cc(C)ccc3o2)c1 | -8.53% (inactive) | 
O=C(CCNC(=O)c1ccccc1Cl)NN=Cc1ccco1 | -5.79% (inactive) | 
COc1ccc2c(=O)cc(-c3ccccc3)oc2c1O | -7.77% (inactive) | 
CNS(=O)(=O)c1cccc(C(=O)OCC(=O)N2c3ccccc3NC(=O)C2(C)C)c1 |  | 15 µM (active)
O=C(O)c1ccc(/C=C2/SC(=S)N(c3cccc(C(F)(F)F)c3)C2=O)cc1 | 20.2% (inactive) | 
COc1ccc(/C=C/NC(=O)c2ccc(OC)cc2)cc1 | 3.93% [at 12.4 µM] (inactive) | 
C=C1C(=O)C23C(O)C1CCC2[C@]12COC3(O)C(O)C1C(C)(C)CC[C@H]2O (stereo partly drawn) | -2.57% (inactive) | 
CC(N)(C(=O)O)c1ccc(-c2nn[nH]n2)cc1 (stereo not drawn) | 7.06% (inactive) | 
CC(=O)OCC1OC(C#Cc2ccccc2Cl)C=CC1OC(C)=O (stereo not drawn) | -9.65% [at 12.4 µM] (inactive) | 
COc1c(O)cc2oc(-c3ccc(O)c(O)c3)cc(=O)c2c1O |  | 7.08 µM (active)
CC1(C)C=CC(=O)[C@]2(C)C1CC(=O)[C@]1(C)C2CC[C@@]2(C)C(c3ccoc3)OC(=O)C3OC321 (stereo partly drawn) | 0.648% (inactive) | 

Compound | activity change, negative = inhibition | Potency
C1CCC2OC2C1 (stereo not drawn) | -0.558% (inactive) | 
CC[C@H](C)[C@H](NC(=O)[C@H](CCCNC(=N)N)NC(=O)[C@H](CCCNC(=N)N)NC(=O)[C@H](CC(C)C)NC(=O)[C@H](Cc1ccccc1)NC(=O)CNC(=O)CNC(=O)[C@@H](N)Cc1ccc(O)cc1)C(=O)N[C@@H](CCCNC(=N)N)C(=O)N1CCC[C@H]1C(=O)N[C@@H](CCCCN)C(=O)N[C@@H](CC(C)C)C(=O)N[C@@H](CCCCN)C(=O)N[C@@H](Cc1c[nH]c2ccccc12)C(=O)N[C@@H](CC(=O)O)C(=O)N[C@@H](CC(N)=O)C(=O)N[C@@H](CCC(N)=O)C(=O)O | -1.98% (inactive) | 
C[C@H]1Cc2c(-c3ccccc3)nc3c(c2CO1)CN(C(=O)C1CC1)CC3 | -1.16% [at 12.4 µM] (inactive) | 
COC(=O)c1ccc(C(NC(=O)OCc2ccccc2)/C(C)=C/[C@@H](C)C(=O)NCc2cc(C)on2)cc1 (stereo partly drawn) | 0.278% (inactive) | 
COC(=O)C/C=C/[C@@H](C)[C@H](NC(=O)OCC(Cl)(Cl)Cl)c1ccccc1 | 3.41% (inactive) | 
O=C(CCC1CCCN(C(=O)c2ccc(F)c(F)c2)C1)N1CCN(c2ccccn2)CC1 (stereo not drawn) | 5.21% (inactive) | 
Nc1nc2c(nc(Cl)n2C2OC(CO)C(O)C2O)c(=O)[nH]1 (stereo not drawn) | 12.3% (inactive) | 
CC/C=C\C/C=C\C/C=C\C/C=C\C/C=C\C/C=C\CCC(=O)NC(C)C(=O)O (stereo not drawn) | -0.719% (inactive) | 
O=C(OCC(COC(=O)c1ccccc1)(COC(=O)c1ccccc1)COC(=O)c1ccccc1)c1ccccc1 | 5.41% (inactive) | 
CCCCC/C=C\C/C=C\CCCCCCCCCC(=O)NCC(=O)O | 3.32% (inactive) | 
O=C(CSc1nc2ccccc2c(=O)[nH]1)Nc1nc(-c2ccc(Br)cc2)cs1 | -13.4% (inactive) | 
Cc1ccc(N=C2NC(=O)/C(=C/C=C/c3ccco3)S2)cc1C |  | 28.2 µM (active)
CCOC(=O)C1=NO[C@@]2(C=C(Br)C(=O)[C@H]3O[C@H]32)C1 |  | 7.94 µM (active)
Cc1ccc(C(=O)Nc2ccc3c(c2)OCO3)cc1S(=O)(=O)N1CCCCC1 | -8.39% (inactive) | 
S=C(NCCCc1cnc[nH]1)NCCCN(Cc1ccc(Cl)c(Cl)c1)c1ccc(Br)cn1 | -1.31% (inactive) | 
CC/C=C\C/C=C\C/C=C\C/C=C\C/C=C\C/C=C\CCC(=O)NCCc1ccc(O)c(O)c1 | -1.09% (inactive) | 
Cc1ccc(NC(=O)O[C@@H]2C(=O)c3cc(Br)ccc3O[C@H]2c2ccc3c(c2)OCO3)cc1Br | 0.243% (inactive) | 
O=C1CSc2ccc(C(=O)NCc3ccccn3)cc2N1 | 6.27% (inactive) | 
O=C(CCC1CCCN(C(=O)Cc2ccc(F)cc2)C1)N1CCN(c2ccccn2)CC1 (stereo not drawn) | 2.95% (inactive) | 
Cc1ccc(Br)cc1 | -0.853% (inactive) | 
COc1cccc(-c2cc(NCCc3c[nH]c4ccc(OC)cc34)ncn2)c1 | 3.71% (inactive) | 
CC(C)(C)OC(=O)C[C@@H]1C/C=C\C[C@@H](CC(=O)N(CCO)Cc2ccccc2)C(=O)N[C@H](Cc2ccccc2)COC1=O | -32.1% (inactive) | 

Compound | activity change, negative = inhibition | Potency
CC(C)(C)OC(=O)C[C@@H]1C/C=C\C[C@H](CC(=O)N[C@@H](CO)Cc2ccccc2)C(=O)N[C@H](Cc2ccccc2)COC1=O | -4.67% (inactive) | 
O=c1c(-c2ccc(F)cc2)nc2cnc(N3CCNCC3)nc2n1Cc1cccs1 | 12.1% (inactive) | 
COc1cc([C@H](Cc2ccccc2)NC(C)=O)oc(=O)c1 |  | 28.2 µM (active)
CC(C)(C)c1ccc(OC2C=CC(C#Cc3ccccc3)OC2CO)cc1 (stereo not drawn) | 3.5% [at 12.4 µM] (inactive) | 
O=C(NCCc1ccco1)c1nn(Cc2ccccc2)c(=O)c2ccccc12 | -6.32% (inactive) | 
C=Cc1ccc(C(=O)N2CCCC(CCC(=O)N3CCN(c4ccccn4)CC3)C2)cc1 (stereo not drawn) |  | 0.67 µM (active)
OC[C@H]1O[C@@H](n2cnc3c(N[C@H]4CC5CCC4C5)ncnc32)[C@H](O)[C@@H]1O (stereo partly drawn) | 13.8% (inactive) | 
C=C1C([C@@]2(C)C(OC(C)=O)CC(=O)O[C@@](C)(COC(C)=O)C2CC(=O)OC)C(OC=O)C(OC(=O)C(O)C(C)CC)[C@]2(C)C(c3ccoc3)CC(=O)C12O (stereo partly drawn) | -3.23% (inactive) | 
O=C1C(c2[nH]c3ccccc3c2O)=Nc2ccccc21 |  | 7.94 µM (active) and 3.98 µM (active)
CC(=O)CC(C)C | -0.561% (inactive) | 
C=CC1=C(C(=O)O)N2C(=O)[C@@H](NC(=O)/C(=N\OCC(=O)O)c3csc(N)n3)[C@H]2SC1 |  | 11.9 µM (active)
CC(C)(C)n1ncc2c(=O)n(Cc3ccc(C(=O)c4ccccc4)cc3)cnc21 | -0.344% (inactive) | 
CC(C)C[C@@H](CC(=O)N[C@@H](CCC(=O)O)CC(=O)O)NC(=O)[C@@H]1CCCC[C@H]1NC(=O)C[C@@H](NC(=O)C[C@H](Cc1c[nH]c2ccccc12)NC(=O)[C@@H]1CCCC[C@H]1N)C(C)C | -3.05% (inactive) | 
COc1ccc(/C=C(\C#N)C(=O)OCC(=O)N(C)C2CCS(=O)(=O)C2)cc1 (stereo not drawn) | -0.493% (inactive) | 
CCC[C@@H]1C[C@@]1(CCC)C(NC(=O)c1ccc(-c2ccccc2)cc1)c1cccc(Cl)c1 (stereo partly drawn) | -0.889% (inactive) | 
NC(=O)c1sc(-c2ccsc2)cc1N | 1.82% (inactive) | 
O=C(CN1CCN(S(=O)(=O)/C=C/c2ccccc2)CC1)NC(=O)NCc1ccco1 |  | 22.4 µM (active)
CCCCC[C@H](O)/C=C/[C@@H]1[C@@H](CC(=O)CCC(=O)O)[C@@H](O)C[C@H]1O | 1.56% (inactive) | 
Cc1ccccc1OCCC(=O)OCC(=O)NC(C)c1ccccc1 (stereo not drawn) | 0.618% (inactive) | 
CC(=O)Oc1c2c(c3c(c1CC=C(C)C)O[C@@]14C(=CC5CC1C(C)(C)OC4(C/C=C(\C)C(=O)O)C5=O)C3=O)OC(C)(CCC=C(C)C)C=C2 (stereo partly drawn) | -5.43% (inactive) | 
COc1ccc2[nH]c(=S)cc(C)c2c1 | 17.4% (inactive) | 
CCCCCCCC/C=C\CCCCCCCC(=O)NCC(=O)O | 4.31% (inactive) | 
